According to article PMC6925144, “A prospective compound screening contest identified broader inhibitors for Sirtuin 1” (Scientific Reports, 2019):
Over roughly 3,200 compounds, “TSA(with NAD+) / Primary screening (TSA) / delta Tm (K)” has its median near -0.04; the highest 2% begin near 0.37. What follows is part of a selection rich in the highest values, with near analogues and random picks from the rest.

Target: NAD-dependent deacetylase Sirtuin 1 (human, UniProt Q96EB6)
Assay: primary screen, delta tm
Parameters: single well (n = 1, as 'the same TSA')
Conditions: 10 µM
Experimental: A total of 3,192 compounds extracted from the proposed lists were first screened by thermal shift assay (TSA), which determined a melting temperature shift (ΔTm) of Sirtuin 1 upon the addition of a test compound at a concentration of 10 µM (n = 1) with primary hit criteria of ΔTm > 0.45 K or ΔTm < −1.5 K. Primary hits (48 compounds) were retested in the same assay at three concentrations (5, 10, 20 µM, n = 4) for hit confirmation and for dose-dependency check. Secondary hits (41 compounds) were checked their selectivity for Sirtuin 1 based on counterscreening on unrelated protein targets (bovine carbonic anhydrase (CA) and recombinant SH2 domain of hABL1 kinase (ABL1)) at three different concentrations (5, 10, 20 µM, n = 4), which yielded 38 hit compounds, hereafter referred to as TSA hits. The TSA screening above was conducted in the absence of NAD+. As noted, the structure of Sirtuin 1 is different in the presence of NAD+ and substrate. The chemical profile of TSA hits found from the different conditions could be different. […] As a result, 39 TSA hits were found.

NAD-dependent deacetylase Sirtuin 1, sequence (Q96EB6 2-747 limits assumed): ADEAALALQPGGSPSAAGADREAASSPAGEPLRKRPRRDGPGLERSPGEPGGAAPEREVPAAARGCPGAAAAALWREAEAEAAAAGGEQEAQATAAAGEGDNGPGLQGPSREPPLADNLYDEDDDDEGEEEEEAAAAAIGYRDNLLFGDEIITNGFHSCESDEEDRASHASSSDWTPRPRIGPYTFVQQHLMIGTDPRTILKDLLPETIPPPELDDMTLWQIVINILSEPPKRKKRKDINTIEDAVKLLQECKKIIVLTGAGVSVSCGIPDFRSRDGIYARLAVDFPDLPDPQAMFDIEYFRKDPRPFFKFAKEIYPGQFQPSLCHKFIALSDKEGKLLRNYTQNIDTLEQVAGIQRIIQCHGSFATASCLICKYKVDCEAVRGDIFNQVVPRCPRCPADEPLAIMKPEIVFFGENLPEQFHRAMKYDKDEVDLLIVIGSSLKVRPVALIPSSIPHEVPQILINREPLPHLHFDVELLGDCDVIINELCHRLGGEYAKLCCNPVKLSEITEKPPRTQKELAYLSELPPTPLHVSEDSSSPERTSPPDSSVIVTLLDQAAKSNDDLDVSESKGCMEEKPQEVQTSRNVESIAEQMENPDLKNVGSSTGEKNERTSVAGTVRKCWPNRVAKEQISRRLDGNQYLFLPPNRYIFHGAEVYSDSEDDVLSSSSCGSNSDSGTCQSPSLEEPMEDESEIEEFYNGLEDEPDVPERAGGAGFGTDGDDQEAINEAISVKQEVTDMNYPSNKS

Row | SMILES | TSA(with NAD+) / Primary screening (TSA) / delta Tm (K)
1 | COc1ccc(/C=C2/Oc3cc(O)ccc3C2=O)c(OC)c1 | 0.12
2 | O=C(Cc1c[nH]c2ccccc12)N1CCc2[nH]c3ccccc3c2C1 | 0.37
3 | COc1ccc(N(C)S(=O)(=O)c2cccc(C(=O)Nc3ncc(C(N)=O)s3)c2)cc1 | -0.03
4 | Cc1ccc([N+](=O)[O-])cc1S(=O)(=O)Nc1ccc(C(=O)OC(C)C(=O)NC23CC4CC(CC(C4)C2)C3)cc1 (stereo not drawn) | 0.76
5 | CN(Cc1nc(-c2cccnc2)no1)Cc1c[nH]nc1-c1cccnc1 | -0.01
6 | Cc1noc(C(C)N2CCN(Cc3cccc(C(N)=O)c3)CC2)n1 (stereo not drawn) | -0.03
7 | Cc1nc(N2CCN(c3ncccc3C(N)=O)CC2)c2c3c(sc2n1)CCC3 | 0.02
8 | O=c1c2ccncc2ncn1CC(O)c1cccc(Cl)c1 (stereo not drawn) | -0.03
9 | CCOC(=O)C1=C(COC(=O)c2sc(-c3ccco3)nc2-c2ccccc2)NC(=O)NC1 | 0.06
10 | CSc1cccc(NC(=O)c2cccc(S(=O)(=O)N(C)c3ccc(C)cc3)c2)c1 | 0.19
11 | CN(c1ccccc1)S(=O)(=O)c1cccc(C(=O)Nc2ccccc2-c2ccccc2)c1 | -0.02
12 | O=C(Nc1cccc(S(=O)(=O)N2CCOCC2)c1)c1cn(-c2ccccc2)nc1-c1ccc(F)cc1 | 0.39
13 | O=C1NC(=S)NC(=O)C1=Cc1ccc(-c2ccc(SC(F)F)cc2)o1 | -0.43
14 | O=c1c2ccccc2ncn1CC(O)c1cccc(F)c1 (stereo not drawn) | -0.19
15 | Cc1ccc(N(C)S(=O)(=O)c2cccc(C(=O)Oc3ccc4c(C)cc(=O)oc4c3)c2)cc1 | 0.16
16 | O=C(CCCc1nc2ccccc2c(=O)[nH]1)N1CC2CC3CC(C2)CC1C3 | -0.01
17 | Cc1ccc(N(C)S(=O)(=O)c2cccc(C(=O)Nc3ccc(Br)c(C)c3)c2)cc1 | 0.73
18 | COc1ccc(N(C)S(=O)(=O)c2cccc(C(=O)Nc3ccc(Br)c(C(F)(F)F)c3)c2)cc1 | 0.69
19 | O=c1c2ccccc2ncn1CC(O)c1ccccc1Cl (stereo not drawn) | 0.38
20 | CC1CCc2sc(C(=O)Nc3ccccc3Cc3ccccc3)cc2C1 (stereo not drawn) | -0.13
21 | CN(c1ccccc1)S(=O)(=O)c1cccc(NC(=O)c2cc(Cl)nc3ccccc23)c1 | 0.16

Row | SMILES | TSA(with NAD+) / Primary screening (TSA) / delta Tm (K)
22 | NC(=O)CCN(Cc1ccccc1)C(=O)COC(=O)C12CC3CC(C1)CC(c1ccccc1)(C3)C2 | -0.03
23 | Cc1sc2nc(CSc3ccccc3)nc(N3CCCC(C(N)=O)C3)c2c1C (stereo not drawn) | -0.18
24 | Cc1ccc(N(C)S(=O)(=O)c2cccc(C(=O)Nc3ccccc3Cl)c2)cc1 | -0.13
25 | O=C(O)CCCc1ccc2c(c1)-c1ccccc1C2 | 0.06
26 | COc1cc(/C=N/NC(=O)c2cc3c(s2)CCCC3)ccc1OS(=O)(=O)c1cc(C)ccc1C | 0.09
27 | NCCC[C@@H](N)C(=O)O | -0.08
28 | O=C(NCC1CCCO1)Nc1ccc(NC(=O)c2ccccn2)cc1 (stereo not drawn) | 0.06
29 | CC(NS(=O)(=O)c1cccc(C(=O)OCC(=O)Nc2sccc2C#N)c1)C12CC3CC(CC(C3)C1)C2 (stereo not drawn) | 0.37
30 | Cc1cccc(-c2nc3ccccc3n3c(C)nnc23)c1 | -0.13
31 | COc1ccccc1NC(=O)c1ccc(NC(=O)COC(=O)C23CC4CC(CC(C4)C2)C3)cc1 | 0.39
32 | O=C(NCc1ccccc1O)c1ccc2c(c1)C(=O)c1ccccc1-2 | -0.03
33 | NC(=O)c1oc2ccccc2c1NC(=O)Cc1ccc(Cl)c(Cl)c1 | 0.12
34 | O=C(CCc1c[nH]c2ccccc12)Nc1nnc(-c2ccccc2)o1 | 0.39
35 | Cc1ccccc1CNC(=O)CSc1nc2ccsc2c(=O)n1C | -0.22
36 | CC1(C)NC(=O)N(CC(=O)Nc2sc3c(c2-c2nc4ccccc4[nH]2)CCCC3)C1=O | 0.37
37 | O=C(CCc1ccccc1)Nc1ccccc1Cc1ccccc1 | -0.06
38 | CC(=O)Nc1ccc(NC(=O)c2cccc(C(N)=O)c2)cc1C | -0.12
39 | COc1ccc2nc(C)c(C(=O)NC34CC5CC(CC(C5)C3)C4)cc2c1 | -0.28
40 | CC(C)C(NC(=O)CCCn1c(=O)oc2cc([N+](=O)[O-])ccc21)c1nnc2ccccn12 (stereo not drawn) | -0.11
41 | CC(OC(=O)Cc1c[nH]c2ccccc12)C(=O)Nc1ccc(C(N)=O)cc1 (stereo not drawn) | 0.12
42 | COc1ccc(N(C)S(=O)(=O)c2cccc(C(=O)Nc3cccc(Br)c3)c2)cc1 | 0.32
